Laboratory results published in PubChem BioAssay (NCATS).
Inconclusive results are not listed. Active and inactive are the calls of the source. Calls follow the shape of the dose curve; as a rule, active = well fitted curve in the direction sought with a large enough effect; inconclusive = small, poorly fitted or top-dose-only effect, or another doubt; inactive = no such curve, though single readings can be large; an effect the other way counts as inactive or inconclusive.

Assay: qHTS for Inhibitors of Plasmodium falciparum (DD2) proliferation (AID 504314); also: potency is read from the fitted curve at half-maximal effect;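 as to activity, negative = inhibition: parasite DNA measured by SYBR Green fluorescence after red cell lysis; plate controls were DMSO vehicle for no effect and artemisinin wells for full effect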
Details: P. falciparum Dd2 in erythrocytes, SYBR Green growth, 72 h; series mostly up to 6.11 µM; activity, negative = inhibition: at the top concentration
Summary of the method: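 Normalization used 0.29 uM artemisinin as full inhibition and DMSO as baseline. Parasitized erythrocytes were exposed to compounds for 72 h (37C, 5% CO2), then lysed with saponin/Triton buffer containing SYBR Green I.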

activity, negative = inhibition, inactive:
COc1ccc(-c2nc3c(c4c2C[C@H](c2ccccc2)OC4)CN(S(=O)(=O)c2ccc(NC(C)=O)cc2)CC3)c(C)c1 -0.765% [at 1.12 µM]
C=CC[C@@]1(c2ccc(OC)cc2)Oc2ccccc2C2=NCCN=C21 -6.6%
CCCCCC1=CC2=C(C(=O)OC)C(c3ccccc3)NC(=O)N2CC1 (stereo not given) 3.02%
C=CCOC(=O)N[C@@H](CCc1ccccc1)C(C(C)=O)C(C)=O -3.2%
CC(CCC(=O)OC[C@H]1O[C@H](C#Cc2ccccc2)C=C[C@H]1Oc1ccc(C)cc1)=NO[C@H](C)c1cn([C@H](CO)Cc2ccccc2)nn1 -3.35%

Potency, active:
CCCC[C@]12Cc3ccccc3[C@H](O1)c1c(cc(-c3ccccc3)oc1=O)O2 1.69 µM

Assay: qHTS for Inhibitors of Plasmodium falciparum (GB4) proliferation (AID 504315);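 also: 0% = DMSO vehicle and -100% = 0.29 µM artemisinin control; nearly all actives have a fitted effect of over 50% in size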
Details: P. falciparum GB4 in erythrocytes, SYBR Green DNA, 72 h; series mostly up to 6.7 µM; activity change, negative = inhibition: at the top concentration
Summary of the method: (§1)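 Parasite growth measured as SYBR Green DNA fluorescence (ex 485, em 535 nm) after overnight lysis following 72 h culture at 37 °C, 0.3% parasitemia, 2.5% hematocrit. Values normalized against DMSO and 0.29 uM artemisinin controls, with plate-stack correction.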

Activity change, negative = inhibition, inactive:
COC(=O)C1=C(C(=O)OC)[C@@H]2N(C)c3ccccc3[C@@]23CCC(=O)N(Cc2ccc(OC)cc2)C3=N1 -14.2%
C=CCN1C(=O)[C@@]2(CC(C)=C[C@@H](COc3ccccc3)O2)c2ccccc21 -11.5%
COC(=O)C1=C(C(=O)OC)[C@@H]2N(CC=C(C)C)c3ccccc3[C@@]23CCC(=O)N(CCc2ccccn2)C3=N1 -1.42%
CCCCCCC1=Cc2cc(OC)c(OC)cc2C(C(C(C)=O)C(=O)OCC)O1 (stereo not given) -11.9%
CC(C)CON=C1C[C@@H](O)[C@@H](O)[C@@H]2[C@H]3C(=O)N(Cc4ccc5c(c4)OCO5)C(=O)[C@@H]3CC[C@@H]12 3.41%
COC(=O)[C@@H]1C=C[C@H](C)[C@H](CCOc2ccccc2)O1 -3.3%
COC(=O)[C@H]1[C@@H](c2ccccc2)NC(=O)N(CCc2cc(OC)c(OC)c(OC)c2)[C@@H]1C 2.02%
CC#CCC1(C(=O)OC)C(=O)NC[C@H]1c1ccccc1 (stereo not given in full) -5.56%
COc1ccc(-c2cnnc(CCCn3ccnc3-c3ccccc3)n2)cc1 -8.12%
COc1ccc(O[C@H]2C=C[C@@H](c3ccccc3)O[C@H]2CON=C[C@@H](C)[C@H](OCc2ccccc2)C(C)C)cc1 -7.01%
C[C@@H]1CC[C@H]2C(=O)N(Cc3ccc(Cl)cc3)C[C@@H](O)CN2[C@@H]1c1cccc(Br)c1 -2.68%
CC1=C[C@@H](C)O[C@@]2(C1)C(=O)Nc1cccc(Br)c12 -7.52%
C[C@@H]1CC[C@H]2C(=O)N3[C@@H](CC[C@@H](C)[C@@H]3c3ccc(Br)cc3)C(=O)N2[C@@H]1c1ccc(Br)cc1 -1.6%
C=CC[C@@]1(c2ccc(OC)cc2)Oc2ccccc2C2=NCCN=C21 -11%
CC(CCC(=O)OC[C@H]1O[C@H](C#Cc2ccccc2)C=C[C@H]1Oc1ccc(C)cc1)=NO[C@H](C)c1cn([C@H](CO)Cc2ccccc2)nn1 -8.88%

Potency, inactive:
COC(=O)CCCC1=CC2=CC(=O)C(C)(OC(=O)c3cccs3)C(=O)C2=CN1c1ccc(OC)cc1 (stereo not given)
CC1(OC(=O)CCc2ccccc2)C(=O)C=C2C=C(c3ccc(C#N)cc3)N(CC3CC3)C=C2C1=O (stereo not given)
COC(=O)CC1c2ccccc2C(Cc2ccc3c(c2)OCO3)=C(C)N1C(=O)OC (stereo not given)
COc1ccc(-c2nc3c(c4c2C[C@H](c2ccccc2)OC4)CN(S(=O)(=O)c2ccc(NC(C)=O)cc2)CC3)c(C)c1

Assay: qHTS for Inhibitors of Plasmodium falciparum (7G8) proliferation (AID 504316); also: nearly all actives have a fitted effect of over 65% in size; also: potency is read from the fitted curve at half-maximal effect;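 as to activity change, negative = inhibition: 0% = DMSO vehicle and -100% = 0.29 µM artemisinin full kill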
Details: P. falciparum 7G8 in erythrocytes, SYBR Green DNA, 72 h; series mostly up to 6.7 µM; activity change, negative = inhibition: at the top concentration
Summary of the method: as §1

Activity change, negative = inhibition, inactive:
COC(=O)CC=C[C@@H](C)[C@H](NC(=O)OCC(Cl)(Cl)Cl)c1cccc(OC)c1 -6.74%
CCN1C(=NCc2ccc(OC)cc2)NC(c2cccc(F)c2)C(C(=O)OC)=C1C (stereo not given) -9.62%
C=CCN1C(=O)[C@@]2(CC(C)=CC[C@@H](C)O2)c2c(Br)cccc21 -9.52%
COC(=O)NC(c1ccc2c(c1)OCO2)C(C(=O)OC)C(=O)OC (stereo not given) 12%
COC(=O)N[C@H](C(C(=O)OC)=C(C)NCc1ccccc1)c1ccco1 12.2%
C=C(C)C(=O)C=Cc1ccc(Br)cc1 2.91%
CCN1C(=NCCCOC(C)C)N[C@H](c2ccccc2)[C@H](C(=O)OC)[C@H]1C 3.45%
C[C@@H]1CC[C@H]2C(=O)O[C@@H](Cc3ccccc3)CN2[C@@H]1c1ccc(Br)cc1 0.506%
CC(C)=CCC12CC3[C@@H](O)C(C(=O)c4ccccc4)(C1=O)C(=O)C(CC=C(C)C)(C2=O)C3(C)C (stereo not given in full) -13.4%
COc1ccc(COC(=O)NN=C2C[C@@H](O)[C@@H](O)[C@@H]3[C@H]4C(=O)N(Cc5ccc6c(c5)OCO6)C(=O)[C@@H]4CC[C@H]23)cc1 -18.6%
C=C(Nc1ccc(OC)cc1)C(=O)OC 5.24%
CC(C)CON=C1C[C@@H](O)[C@@H](O)[C@@H]2[C@H]3C(=O)N(C[C@@H]4CCCO4)C(=O)[C@@H]3CC[C@H]12 -12.5%
COc1ccc(COC(=O)NN=C2C[C@@H](O)[C@@H](O)[C@@H]3[C@H]4C(=O)N(C5CCCCC5)C(=O)[C@@H]4CC[C@H]23)cc1 -3.62%
COc1ccc2c(c1)[C@@H](NC(=O)C(F)(F)F)[C@@H]1CCCC[C@]21c1ccccc1 -0.898%
C=CCOC(=O)N[C@H](c1ccco1)C(C(C)=O)C(C)=O 16.6%
CCCCCC1=CC2=C(C(=O)OC)C(c3ccccc3)NC(=O)N2CC1 (stereo not given) -13.8%
C=CCOC(=O)N[C@@H](CCc1ccccc1)C(C(C)=O)C(C)=O 12.5%

Potency, active:
CCCCCCCc1cc2c(cn1)C(=O)C(C)(OC(C)=O)C(O)=C2Cl (stereo not given) 0.953 µM
CCCC[C@]12Cc3ccccc3[C@H](O1)c1c(cc(-c3ccccc3)oc1=O)O2 1.9 µM

Potency, inactive:
COC(=O)C1=C(C(=O)OC)[C@@H]2N(C)c3ccc(OC)cc3[C@@]23C[C@@H](C(=O)OC)N(C(=O)c2cccs2)C3=N1
